Assay results reported in PubChem BioAssay (NCATS).
Several values for one entry are separate records, joined by “and”; a condition that tells them apart may be missing. Identical values can stand only once. Inconclusive results are not listed. Some structures have more than one record in an assay (separate samples or runs), and their calls can disagree. Activity calls are given as the source filed them. Unless noted, calls come from the whole dose curve; as a rule, active = well fitted curve in the direction sought with a large enough effect; inconclusive = small, poorly fitted or top-dose-only effect, or another doubt; inactive = no such curve, though single readings can be large; an effect the other way counts as inactive or inconclusive.

Target: Cytochrome P450 2C19 (Homo sapiens) (UniProt P33261)
Sequence (P33261 whole entry, looked up): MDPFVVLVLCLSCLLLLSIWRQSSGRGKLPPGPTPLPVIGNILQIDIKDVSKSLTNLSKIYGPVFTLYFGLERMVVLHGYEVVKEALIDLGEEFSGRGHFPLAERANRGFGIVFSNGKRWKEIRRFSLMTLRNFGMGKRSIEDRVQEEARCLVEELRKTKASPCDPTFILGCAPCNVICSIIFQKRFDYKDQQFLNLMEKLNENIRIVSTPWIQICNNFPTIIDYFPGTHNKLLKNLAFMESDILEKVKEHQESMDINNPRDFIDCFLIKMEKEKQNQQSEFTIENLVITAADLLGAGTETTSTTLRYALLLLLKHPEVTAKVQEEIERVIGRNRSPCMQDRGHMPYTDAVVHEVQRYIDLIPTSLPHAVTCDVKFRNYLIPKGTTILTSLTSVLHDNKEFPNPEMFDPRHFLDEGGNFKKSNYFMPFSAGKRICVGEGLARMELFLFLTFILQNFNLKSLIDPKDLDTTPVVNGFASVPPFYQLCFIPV
Assay: qHTS Assay for Inhibitors and Substrates of Cytochrome P450 2C19 (AID 899); note: nearly all actives have a fitted effect of over 60% in size; note: potency is the fitted concentration of half-maximal effect; for activity, negative = inhibition: % is set by controls: 0 for no effect and ±100 for the full control effect
Details: recombinant CYP2C19, luciferin-H EGE luminescence; series mostly up to 57.1 µM; activity, negative = inhibition: at the top concentration
Procedure, shortened: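 Signal comes from luciferase acting on luciferin released by CYP2C19-mediated hydroxylation of Luciferin-H EGE, 10uM (KM). Assay mix: 5nM enzyme, 50mM KPO4; 60 min at 37C with NADPH regeneration. Data normalized against 57uM ketoconazole.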

Row | SMILES | activity, negative = inhibition | Potency
1 | NC1(C(=O)O)CCCCC1 | 51.4% (inactive) | –
2 | O=C(N[C@@H](Cc1ccccc1)C(=O)CCl)OCc1ccccc1 | – | 5010 nM (active)
3 | NCCCNCCCCNCCCN | – | inactive and 7.94 µM (active)
4 | Cc1nc2c(OCc3ccccc3)cccn2c1CC#N | -15% (inactive) | –

System: not listed separately
Assay: Confirmation and Secondary Assay for Modulators of Hemoglobin Beta Chain Splicing at IVS2 654 locus (AID 910);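 note: HeLa cells stably carrying EGFP split by mutant beta-globin IVS2-654 intron; % of control where 0% means no effect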
Details: HeLa EGFP-654 splicing reporter, GFP fluorescence, 48 h; series mostly up to 46.1 µM; activation (splicing correction): at the top concentration
Procedure, shortened: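 HeLa cells stably expressing EGFP interrupted by β-globin IVS2-654 intron, seeded overnight in Opti-MEM/2% FCS, then treated 2 days at 37 °C. Restored splicing read as total peak GFP intensity per well by laser scanning cytometry (488 nm excitation, 500–520 nm emission); 500 nM antisense PNA as control.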

Row | SMILES | activation (splicing correction)
5 | O=C(O)c1ccccc1Nc1ccccc1 | 9.04% (inactive)
6 | NC1(C(=O)O)CC1 | 2.42% [at 38.3 µM] (inactive)
7 | O=C(O)/C=C/c1ccc(O)c(O)c1 | 1.38% [at 38.3 µM] (inactive)
8 | CC(=O)NCCc1c[nH]c2ccc(O)cc12 | 4.39% (inactive)

System: not listed separately
Assay: qHTS Assay for Identification of Small Molecule Agonists for Hypoxia Response Element Signaling Pathway (AID 914; active = well fitted activation curve with a large enough effect in the signal ratio, with a control signal flat, not every such curve was filed as active; the % refers to the signal ratio; note: % of control where 0% means no effect)
Details: ME-180 (cervical carcinoma) HRE-bla reporter, beta-lactamase ratio, CoCl2, 17 h; activation: stronger effect = higher value
Procedure, shortened: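 Positive modulation of EC50 CoCl2-induced hypoxia response element signaling is measured in ME-180 cells with a beta-lactamase reporter. Compounds are titrated, incubation runs 17 hours, and %Activity derives from the blue/green ratio.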

Row | SMILES | activation
9 | CCN1C(=O)C=CC1=O | 23.4% (inactive)
10 | NC1(C(=O)O)CC1 | -20.7% (inactive)
11 | Nc1ccc(N2C(=O)c3ccccc3C2=O)c(Cl)c1 | -21.1% (inactive)
12 | CCCn1c(=O)c2c(ncn2C)n(CCC)c1=O | 3.52% (inactive)
13 | [Li+] | 9.95% (inactive)
14 | C/C(=C\c1ccc(C(=O)O)cc1)c1ccc2c(c1)C(C)(C)CCC2(C)C | -65.3% (inactive)

System: not listed separately
Assay: qHTS Assay for Identification of Small Molecule Agonists for Thrombopoietin (TPO) Signaling Pathway (AID 917); note: potency is the fitted concentration of half-maximal effect; for activity, positive = activation: % is set by controls: 0 for no effect and ±100 for the full control effect
Details: TPO signaling pathway reporter cells, agonist qHTS, stimulated with TPO at its EC50; series mostly up to 38.5 µM; activity, positive = activation: at the top concentration
Procedure, shortened: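 Activators of TPO signaling were sought in murine Ba/F3 cells transfected with the human receptor, using a luciferase gene driven by the Glycoprotein IIb promoter; 24-hr compound exposure at 37 C alongside 26 pM TPO, in IL-3-free medium.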

Row | SMILES | activity, positive = activation | Potency
15 | NC1(C(=O)O)CCCCC1 | -11.6% (inactive) | –
16 | N#CC(C#N)=C(N)/C(C#N)=C/c1ccc(O)cc1 | 7.35% (inactive) | –
17 | O=c1onc2n1-c1cc(Br)ccc1OC2 | -10.4% (inactive) | –
18 | C=CCn1c(=O)c2c(nc(-c3ccc(S(=O)(=O)O)cc3)n2C)n(C)c1=O | -11.1% (inactive) | –
19 | N[C@H](C(=O)O)[C@H](O)C(=O)O | 0.579% (inactive) | –
20 | O=C(O)c1ccccc1Nc1ccccc1 | 7.58% (inactive) | –
21 | CNCCNS(=O)(=O)c1cccc2cnccc12 | 23.5% (inactive) | –
22 | NC1(C(=O)O)CC1 | 4.41% (inactive) | –
23 | Nc1ccc(N2C(=O)c3ccccc3C2=O)c(Cl)c1 | -0.869% (inactive) | –
24 | COc1ccc2c(c1)c(CC(=O)O)c(C)n2C(=O)c1ccccc1 | 2.83% (inactive) | –
25 | NC(=Nc1ccccc1)NC(=O)c1nc(Cl)c(N)nc1N | – | 2510 nM (active)
26 | COc1ccccc1N1CCN(CCCNc2c(C)c(=O)n(C)c(=O)n2C)CC1 | -13.9% (inactive) | –
27 | COc1ccccc1N1CCN(CCCCN2C(=O)c3ccccc3C2=O)CC1 | -5.49% (inactive) | –
28 | COc1cc2c(CCNC(C)=O)c[nH]c2cc1O | 6.81% (inactive) | –
29 | Clc1nccc2c1ccc1ccccc12 | 13.8% (inactive) | –
30 | Fc1ccc(CN(C2=NCCN2)c2c(Cl)cccc2Cl)cc1 | -17.3% (inactive) | –
31 | CCCn1c(=O)c2c(ncn2C)n(CCC)c1=O | -12.2% (inactive) | –
32 | O=C(O)/C=C/c1ccc(O)c(O)c1 | -27.4% (inactive) | –
33 | CC(=O)NCCc1c[nH]c2ccc(O)cc12 | -13.8% (inactive) | –
34 | NC(=O)CNCCC(c1ccccc1)c1ccccc1 | -8.65% (inactive) | –
35 | [Li+] | -14.1% (inactive) | –
36 | O=c1[nH]c2cc(Cl)ccc2c(O)c1-c1ccc(Oc2ccccc2)cc1 | -6.13% (inactive) | –
37 | CCCOC(=O)c1c(-c2ccccc2)nc(CC)c(C(=O)SCC)c1CCC | -8.13% (inactive) | –
38 | c1ccc2nc(C3=NCCN3)ccc2c1 | -0.138% (inactive) | –
39 | Cc1nc2c(OCc3ccccc3)cccn2c1CC#N | -15.1% (inactive) | –
40 | COc1ccc(CCN(C)CCc2ccc(OC)c(OC)c2)cc1OC | 4.28% (inactive) | –

System: not listed separately
Assay: Confirmation and Secondary Assay for Modulators of Hemoglobin Beta Chain Splicing at IVS2 705 locus (AID 930);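 note: HeLa cells stably expressing the EGFP-705 splicing reporter; GFP fluorescence per well restored by corrected splicing of the IVS2-705 intron in EGFP; % of control where 0% means no effect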
Details: HeLa EGFP-705 splicing reporter, GFP fluorescence, 48 h; series mostly up to 46.1 µM; activation: at the top concentration
Procedure, shortened: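 First, HeLa EGFP-705 cells are seeded at 500/well in Optimem with 2% FCS and left overnight. Next, compound or DMSO is added for 2 days. Finally wells are laser-scanned and total peak GFP intensity scored.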

Row | SMILES | activation
41 | O=C(O)c1ccccc1Nc1ccccc1 | 2.88% (inactive)
42 | NC1(C(=O)O)CC1 | 0.981% [at 38.3 µM] (inactive)
43 | O=C(O)/C=C/c1ccc(O)c(O)c1 | 1.12% [at 38.3 µM] (inactive)
44 | CC(=O)NCCc1c[nH]c2ccc(O)cc12 | 0.754% (inactive)

Target: Muscarinic acetylcholine receptor M1 (Rattus norvegicus) (UniProt P08482)
Sequence (P08482 whole entry, looked up): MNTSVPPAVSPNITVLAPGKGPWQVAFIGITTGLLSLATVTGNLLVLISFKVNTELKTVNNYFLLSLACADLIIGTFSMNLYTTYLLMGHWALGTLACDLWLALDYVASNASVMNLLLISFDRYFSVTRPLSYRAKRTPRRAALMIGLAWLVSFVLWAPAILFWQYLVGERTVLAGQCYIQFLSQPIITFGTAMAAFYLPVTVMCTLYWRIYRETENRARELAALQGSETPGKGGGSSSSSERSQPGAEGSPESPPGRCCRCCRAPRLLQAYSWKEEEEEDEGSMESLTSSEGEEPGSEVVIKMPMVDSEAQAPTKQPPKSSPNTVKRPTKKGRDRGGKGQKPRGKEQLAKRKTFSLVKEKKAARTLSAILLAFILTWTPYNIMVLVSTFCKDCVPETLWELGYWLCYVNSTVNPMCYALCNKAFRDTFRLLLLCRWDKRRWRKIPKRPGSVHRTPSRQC
Assay: qHTS Assay for Antagonists of Acetylcholine Muscarinic M1 Receptor: Kinetic Measurement of Intracellular Calcium Response (AID 943); note: nearly all actives have a fitted effect of over 75% in size; note: potency is the fitted concentration of half-maximal effect;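 for activity change, negative = inhibition: Fluo-4 calcium signal as peak divided by basal fluorescence over 4 min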
Details: M1-expressing cells, kinetic intracellular calcium fluorescence; series mostly up to 35.3 µM; activity change, negative = inhibition: at the top concentration
Procedure, shortened: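 Intracellular calcium flux, recorded with Fluo-4 in a kinetic plate reader, served as signal; the response to carbachol at EC80 (100 nM final) was taken as maximal over minimal fluorescence after a 10 min compound pre-incubation in rat M1-CHO cells.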

Row | SMILES | activity change, negative = inhibition | Potency
45 | CCN1C(=O)C=CC1=O | -20.1% (inactive) | –
46 | N#CC(C#N)=C(N)/C(C#N)=C/c1ccc(O)cc1 | -13.6% (inactive) | –
47 | O=c1onc2n1-c1cc(Br)ccc1OC2 | -39.9% (inactive) | –
48 | C=CCn1c(=O)c2c(nc(-c3ccc(S(=O)(=O)O)cc3)n2C)n(C)c1=O | -18.8% (inactive) | –
49 | N[C@H](C(=O)O)[C@H](O)C(=O)O | -6.42% (inactive) | –
50 | O=C(O)c1ccccc1Nc1ccccc1 | -10.8% (inactive) | –
51 | CNCCNS(=O)(=O)c1cccc2cnccc12 | -25.1% (inactive) | –
52 | COc1ccc2c(c1)c(CC(=O)O)c(C)n2C(=O)c1ccccc1 | -30.5% (inactive) | –
53 | Nc1ncnc2c1ncn2C1CCCC1 | -37.6% (inactive) | –
54 | O=C(N[C@@H](Cc1ccccc1)C(=O)CCl)OCc1ccccc1 | 45.4% (inactive) | –
55 | COc1cc2c(CCNC(C)=O)c[nH]c2cc1O | -26.3% (inactive) | –
56 | CCCn1c(=O)c2c(ncn2C)n(CCC)c1=O | -37.7% (inactive) | –
57 | CN1CCN(c2nc3cc(C(F)(F)F)ccc3n3cccc23)CC1 | -32.8% (inactive) | –
58 | O=C(O)/C=C/c1ccc(O)c(O)c1 | -25.9% (inactive) | –
59 | CC(=O)NCCc1c[nH]c2ccc(O)cc12 | -21.9% (inactive) | –
60 | NC(=O)CNCCC(c1ccccc1)c1ccccc1 | -39.6% (inactive) | –
61 | CCN(CC)CCCCCCCCOC(=O)c1cc(OC)c(OC)c(OC)c1 | – | 2820 nM (active)
62 | Cc1cccc(C(=O)NCN2CCN(c3ccccc3C#N)CC2)c1 | -40.3% (inactive) | –

Target: Muscarinic acetylcholine receptor M1 (Rattus norvegicus) (UniProt P08482)
Assay: qHTS Assay for Antagonists of Acetylcholine Muscarinic M1 Receptor: Measurement of IP-One Response (AID 944); note: nearly all actives have a fitted effect of over 75% in size; note: potency is the fitted concentration of half-maximal effect
Details: CHO-M1 cells, IP-One HTRF, antagonist mode; series mostly up to 46.1 µM; activity change, negative = inhibition: at the top concentration
Procedure, shortened: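 Steps: plate transfected CHO-M1 cells overnight; add test compound, 10 min; add carbachol (200 nM, EC80) in stimulation buffer with LiCl; incubate 30 min; add labelled IP1 tracer and anti-IP1 antibody in lysis buffer; read HTRF after 10 min.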

Row | SMILES | activity change, negative = inhibition | Potency
63 | NC1(C(=O)O)CCCCC1 | -43.7% (inactive) | –
64 | CCN1C(=O)C=CC1=O | -11.9% (inactive) | –
65 | N#CC(C#N)=C(N)/C(C#N)=C/c1ccc(O)cc1 | -34.8% (inactive) | –
66 | O=c1onc2n1-c1cc(Br)ccc1OC2 | -6.75% (inactive) | –
67 | N[C@H](C(=O)O)[C@H](O)C(=O)O | -43.2% (inactive) | –
68 | S=C(S)N1CCCC1 | 2.06% (inactive) | –
69 | O=C(O)c1ccccc1Nc1ccccc1 | 5.86% (inactive) | –
70 | CNCCNS(=O)(=O)c1cccc2cnccc12 | -2.04% (inactive) | –
71 | NC1(C(=O)O)CC1 | -42.5% (inactive) | –
72 | Nc1ccc(N2C(=O)c3ccccc3C2=O)c(Cl)c1 | -14.6% (inactive) | –
73 | COc1ccc2c(c1)c(CC(=O)O)c(C)n2C(=O)c1ccccc1 | -17.3% (inactive) | –
74 | Nc1ncnc2c1ncn2C1CCCC1 | -17.5% (inactive) | –
75 | O=C(N[C@@H](Cc1ccccc1)C(=O)CCl)OCc1ccccc1 | -14.2% (inactive) | –
76 | COc1cc2c(CCNC(C)=O)c[nH]c2cc1O | -43.9% (inactive) | –
77 | NCCCNCCCCNCCCN | -51.7% (inactive) | –
78 | CN1CCN(c2nc3cc(C(F)(F)F)ccc3n3cccc23)CC1 | -8.59% (inactive) | –
79 | O=C(O)/C=C/c1ccc(O)c(O)c1 | -46.3% (inactive) | –
80 | CC(=O)NCCc1c[nH]c2ccc(O)cc12 | -40.2% (inactive) | –
81 | [Li+] | -18.6% (inactive) | –
82 | O=c1[nH]c2cc(Cl)ccc2c(O)c1-c1ccc(Oc2ccccc2)cc1 | -38% (inactive) | –
83 | CCN(CC)CCCCCCCCOC(=O)c1cc(OC)c(OC)c(OC)c1 | – | 2820 nM (active)
84 | C/C(=C\c1ccc(C(=O)O)cc1)c1ccc2c(c1)C(C)(C)CCC2(C)C | -14.7% (inactive) | –
85 | CCCOC(=O)c1c(-c2ccccc2)nc(CC)c(C(=O)SCC)c1CCC | -22.4% (inactive) | –
86 | Cc1nc2c(OCc3ccccc3)cccn2c1CC#N | -45.1% (inactive) | –
